From PubChem
Most compounds without a hit are left out; they make up all but 4% or so of the library.
Autofluor counter: counter-screen for toxin protease inhibitors: compound fluorescence. compound autofluorescence counterscreen, microsphere flow cytometry; stronger effect = higher value. fluorescence intensity (concentration not given with the values). 360,000 compounds, 3.1% hits; in the data active = fluorescence intensity above about 16000; inconclusive = no clear call, values can overlap the other calls
DUSP3 inh: VHR1 phosphatase inhibitors, primary screen, biochemical, absorbance, uHTS. recombinant VHR phosphatase, pNPP absorbance. inhibition, % at 13.3 µM. 290,000 compounds, 0.52% hits. AID 1654, 2009. Dual specificity protein phosphatase 3 (Homo sapiens), P51452; in the data active = inhibition above about 50%
BoNT F protease: BoNT/F light chain protease inhibitors, primary screen, biochemical, flow cytometry, MLPCN library | Botulinum neurotoxin type F light chain protease (Clostridium botulinum) | inhibition, % at 10 µM | 360,000 compounds, 0.22% hits | Multiplex microsphere protease cleavage assay; in the data active = inhibition above about 35%, passing the limit was not always enough; inconclusive = no clear call, values can overlap the other calls
MazEF act: activators of E. coli MazEF toxin-antitoxin RNase, primary screen, biochemical, fluorescence, uHTS | AID 504720, 2011 | Endoribonuclease toxin MazF (Escherichia coli (strain K12)), P0AE70 | FAM/BHQ RNA-DNA oligo cleavage fluorescence, 5 h | 350,000 compounds, 0.32% hits | activation, % at 20 µM; in the data active = activation above about 50%
Anthrax LF inh2: Bacillus anthracis LF protease inhibitors, primary screen, biochemical, multiplex microsphere, MLPCN library | 360,000 compounds, 0.12% hits | multiplex microsphere protease cleavage assay | AID 588501, 2011 | Lethal factor (Bacillus anthracis), P15917 | inhibition, % at 10 µM
BoNT-A LC inh2: BoNT/A light chain protease inhibitors, primary screen, biochemical, flow cytometry, MLPCN library. Botulinum neurotoxin type A light chain protease (Clostridium botulinum A str. ATCC 3502). AID 588499, 2011. multiplex microsphere protease substrate cleavage. inhibition, % at 10 µM. 360,000 compounds, 0.17% hits
A number is an active result; i = inactive; ? = inconclusive; nt = no result shown; ! = not confirmed by another sample. Cut-off read from the data, not from the text of the source, unless noted: active = inhibition above about 30%; inconclusive = no clear call, values can overlap the other calls; inactive = below that.

SMILES	Autofluor counter	DUSP3 inh	BoNT F protease	MazEF act	Anthrax LF inh2	BoNT-A LC inh2
COCCNC(=O)c1ccccc1-c1ccccc1C(=O)O	i	i	i	i	i	i
CCOC(=O)N1CCN(C(=O)c2ccc(CS(=O)(=O)c3c(Cl)cccc3Cl)o2)CC1	i	i	i	i	i	i
Nc1ccc2ncccc2c1	17386	i	i	i	i	?
COc1cc(-c2nc3cc(C)ccn3c2NC2CCCCC2)ccc1-c1ccc(C(C)=O)cc1	23646	nt	i	i	i	i
Cc1ccc(C(=O)n2nc(-c3cccnc3)nc2N)cc1	i	i	i	i	i	i
COCCNC(=O)c1ccc(CS(=O)(=O)c2ccc(C)cc2)o1	22139	i	i	i	i	i
COC(=O)CC1SC(=O)NC1=Nc1ccc(O)cc1 (stereo not given)	i	i	i	i	i	i
COc1ccc(NC(=O)NC2CCN(C(C)C)CC2)c(OC)c1	16455	i	i	i	i	?
O=C(NCc1ccc(Cl)cc1)C1C2C=CC3(CN(Cc4cccnc4)C(=O)C13)O2 (stereo not given)	25239	i	i	i	i	i
COc1ccc(C(=O)Nc2cccc3cccnc23)cc1OC	23720	i	i	i	i	i
CC1C(C#N)=C(N)OC2=C1C(=O)CC(C)(C)C2 (stereo not given)	i	i	i	i	i	i
COc1ccc(S(=O)(=O)N(C)CC(=O)N2CCN(C)CC2)cc1Cl	?	53	i	i	i	i
Nc1cc(N2CCCCC2)c([N+](=O)[O-])cc1Cl	i	i	i	i	i	i
CCCCCCOC(=O)C(C#N)c1nc2ccccc2nc1N1CCOCC1 (stereo not given)	19713	i	i	i	i	i
Oc1ccc(/C=N/NC(=S)Nc2cccnc2)cc1	i	i	i	i	i	i
O=C(COC(=O)c1cncc(Br)c1)NCc1ccco1	i	i	i	i	i	i
O=C(NCC1CCCO1)/C(=C\c1cccc([N+](=O)[O-])c1)NC(=O)c1ccccc1 (stereo not given)	i	i	i	i	i	i
CC1(C)CC(NS(=O)(=O)c2ccc(Cl)cc2)CC(C)(C)N1	i	54	i	i	i	i
O=C(CCn1c(=O)c2sccc2n(CC(=O)NCc2ccco2)c1=O)NCc1ccccc1	24369	i	i	i	i	i
Cc1ccc(NC(=O)c2cc3nc(C)cc(C)n3n2)cc1	20310	i	i	i	i	i
CCOC(=O)N1CCN(C(=S)Nc2cccc(C)c2)CC1	23824	i	i	i	i	i
CN=C1S/C(=C\c2ccc(N3CCOCC3)cc2C)C(=O)N1C	i	i	i	i	i	i
Cc1cc(C)nc(Nc2n[nH]c(COc3ccccc3)n2)n1	i	i	i	i	i	i
Clc1ccc2nnnc(-c3ccccc3)c2c1	i	i	i	i	i	i
CN(Cc1ccccc1)c1nc2c(c(=O)[nH]c(=O)n2C)n1Cc1ccccc1Cl	22859	i	i	i	i	?
SMILES	Autofluor counter	DUSP3 inh	BoNT F protease	MazEF act	Anthrax LF inh2	BoNT-A LC inh2
Cc1[nH]n(-c2ccccc2)c(=O)c1/C=N/O	i	i	i	i	i	i
Cc1ccc(N2CC(C(=O)Nc3nc4ccc(S(C)(=O)=O)cc4s3)CC2=O)cc1C (stereo not given)	i	i	i	i	i	i
O=[N+]([O-])c1ccc(/C=[N+](\[O-])CCO)o1	i	53	i	i	i	i
Cc1ccc(NC2=NC(c3ccc(C)cc3)n3c(nc(C)cc3=O)N2)cc1 (stereo not given)	23058	i	i	i	i	i
C/C(=N\NC(N)=S)C1(C)CCCCC1	i	i	i	i	i	i
CCOC(=O)c1cc(NC(=O)N(C(C)C)C(C)C)c(C)nc1C	16634	i	i	i	i	i
O=C(c1cnc(-c2ccc(Cl)cc2)s1)c1ccc(Cl)cc1Cl	16515	i	i	i	i	i
O=C(N/N=C\c1cc(Cl)ccc1O)c1ccc(S(=O)(=O)N2CCCCC2)cc1	i	64	i	i	i	i
CCn1cc([N+](=O)[O-])c(C(=O)N2N=C3/C(=C/c4cccs4)CCCC3C2c2cccs2)n1 (stereo not given)	21392	i	i	i	i	i
CCOC(=O)c1c(C)[nH]c(C(=O)COC(=O)COc2ccccc2C)c1C	i	i	i	i	i	i
c1ccc2[nH]c(SCCN3CCOCC3)nc2c1	i	i	i	i	i	i
COc1cc(NC(=O)NS(=O)(=O)c2ccc(C)cc2)cc(OC)c1	20395	i	i	i	i	?
CCOc1ccc(N(C(C)C(=O)NC(C)CC)S(C)(=O)=O)cc1 (stereo not given)	19908	i	i	i	i	i
COCCOCCOCCC(=O)NC1CC2CCC1(C)C2(C)C (stereo not given)	21940	i	i	i	i	i
Cc1c(Br)cc(C(=O)NC2CCCCC2)c(C)c1C	23067	i	i	i	i	?
CN(C)C(=O)CSc1nnc([C@@H](N)Cc2ccccc2)o1	22809	i	i	i	i	i
COc1ccc(/C=C(/C(=O)Nc2ccccc2C(=O)N2CCCC2)c2ccccc2)cc1	22608	i	i	i	i	i
O=S(=O)(NCc1ccc2c(c1)OCO2)c1ccc2oc3ccccc3c2c1	16406	nt	i	i	i	i
COc1ccccc1Nc1ccc([N+](=O)[O-])cc1N	i	53.4	i	i	i	i
COc1ccc(C(C)n2c(C)c3c(C)nnc(C)c3c2C)cc1 (stereo not given)	16371	i	i	i	i	i
O=C(CCc1ccc(S(=O)(=O)NCCc2ccccc2)cc1)NCc1ccc2c(c1)OCO2	24716	i	i	i	i	i
CCC1(C)Cc2c(sc3nnn(CC(=O)Nc4ccccc4)c(=O)c23)CO1 (stereo not given)	i	i	i	i	i	?
Cc1nc2ccccc2c2nc(NC(=O)Cc3ccccc3)nn12	17263	i	i	i	i	?
COCC(=O)Nc1nc2n(n1)C(c1ccccc1)CC(c1ccc(OC)cc1)N2 (stereo not given)	i	i	i	i	i	i
Cc1ccc(NC2=NC(c3ccccc3)n3c(nc(C)cc3=O)N2)c(C)c1 (stereo not given)	22223	i	i	i	i	i
CCCCSc1nc2sc3c(c2c(=O)n1-c1ccc(OC)cc1)CCN(C)C3	i	i	?	i	i	i
COC(=O)/C(=C\Nc1ccc(Cl)cc1Cl)NC(=O)c1ccc(Cl)cc1Cl	i	i	i	i	i	i
Cc1nc2ccccc2cc1C(=O)N/N=C/c1ccco1	i	i	i	i	i	i
